Test results as given in PubChem BioAssay AID1159580 (chemical genetic matrix, 2015).
In all, about 5,500 compounds went through this assay and about 2,000 (36%) were called active. About 18% were inconclusive and are not listed. No stated cut-off is given here; in the data, active means normalized growth mostly below about 0.91 (no sharp cut-off); inconclusive means no clear call, values can overlap the other calls; inactive means mostly above about 0.92. Some of the results follow.

Assay: chemical genetic growth profiling, strain panel (AID 1159580);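 further: tested at 20 µM; growth read once vehicle control cultures reached saturation at 30 °C; 1 = growth at the plate median or of vehicle wells; lower values mean less growth of the strain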
Conditions: S. cerevisiae deletion strains, growth OD
[1] = locus YDL101C, strain DUN1, active compounds read low
[2] = locus YHR030C, strain SLT2, active compounds read low
[3] = locus YAR019C, strain CDC15, active compounds read low
[4] = locus YBL105C, strain PKC1, active compounds read low
[5] = locus YBR135W, strain CKS1, active compounds read low
[6] = locus YBR136W, strain MEC1, active compounds read low
[7] = locus YBR160W, strain CDC28, active compounds read low
[8] = locus YDL017W, strain CDC7, active compounds read low
[9] = locus YDL028C, strain MPS1, active compounds read low
[10] = locus YDL108W, strain KIN28, active compounds read low
[11] = locus YDL132W, strain cdc53, active compounds read low
[12] = locus YDL214C, strain PRR2, active compounds read low
[13] = locus YDR052C, strain DBF4, active compounds read low
[14] = locus YDR054C, strain cdc34, active compounds read low
[15] = locus YDR226W, strain ADK1, active compounds read low
[16] = locus YDR477W, strain SNF1, active compounds read low
[17] = locus YER123W, strain YCK3, active compounds read low
[18] = locus YER133W, strain GLC7, active compounds read low
[19] = locus YFL009W, strain cdc4, active compounds read low
[20] = locus YFL029C, strain CAK1, active compounds read low
[21] = locus YFR003C, strain YPI1, active compounds read low
[22] = locus YFR019W, strain FAB1, active compounds read low
[23] = locus YFR028C, strain CDC14, active compounds read low
[24] = locus YGR040W, strain KSS1, active compounds read low
[25] = locus YGR052W, strain FMP48, active compounds read low
[26] = locus YGR092W, strain DBF2, active compounds read low
[27] = locus YHR079C, strain IRE1, active compounds read low
[28] = locus YHR082C, strain KSP1, active compounds read low
[29] = locus YHR205W, strain SCH9, active compounds read low
[30] = locus YIL147C, strain SLN1, active compounds read low
[31] = locus YJL095W, strain BCK1, active compounds read low
[32] = locus YJL128C, strain PBS2, active compounds read low
[33] = locus YJL157C, strain FAR1, active compounds read low
[34] = locus YJR016C, strain ILV3, active compounds read low
[35] = locus YJR066W, strain TOR1 (second series), active compounds read low
[36] = locus YJR066W, strain TOR1, active compounds read low
[37] = locus YKL048C, strain ELM1, active compounds read low
[38] = locus YKL067W, strain YNK1, active compounds read low
[39] = locus YKL101W, strain HSL1, active compounds read low
[40] = locus YKL193C, strain SDS22, active compounds read low
[41] = locus YKL203C, strain TOR2, active compounds read low
[42] = locus YLR113W, strain HOG1, active compounds read low
[43] = locus YLR133W, strain CKI1, active compounds read low
[44] = locus YLR403W, strain SFP1, active compounds read low
[45] = locus YML070W, strain DAK1, active compounds read low
[46] = locus YMR001C, strain CDC5, active compounds read low
[47] = locus YMR205C, strain PFK2 (second series), active compounds read low
[48] = locus YMR277W, strain FCP1, active compounds read low
[49] = locus YNL006W, strain LST8, active compounds read low
[50] = locus YNL020C, strain ARK1, active compounds read low
[51] = locus YNL161W, strain CBK1, active compounds read low
[52] = locus YNL183C, strain NPR1, active compounds read low
[53] = locus YNL207W, strain RIO2, active compounds read low
[54] = locus YNL222W, strain SSU72, active compounds read low
[55] = locus YNL307C, strain MCK1 (second series), active compounds read low
[56] = locus YOL078W, strain AVO1, active compounds read low
[57] = locus YOL136C, strain PFK27, active compounds read low
[58] = locus YOR061W, strain CKA2, active compounds read low
[59] = locus YOR119C, strain RIO1, active compounds read low
[60] = locus YOR231W, strain MKK1, active compounds read low
[61] = locus YOR329C, strain SCD5, active compounds read low
[62] = locus YPL031C, strain PHO85, active compounds read low
[63] = locus YPL153C, strain RAD53, active compounds read low
[64] = locus YPL204W, strain HRR25, active compounds read low
[65] = locus YPL209C, strain IPL1, active compounds read low
[66] = locus YPL256C, strain CLN2, active compounds read low
[67] = locus YPR025C, strain CCL1, active compounds read low
[68] = locus YPR106W, strain ISR1, active compounds read low
[69] = locus YPR111W, strain DBF20, active compounds read low
[70] = strain NNK1, active compounds read low
[71] = strain TSCII, active compounds read low

Measured: normalized growth

COC(=O)C1=C(Nc2ccc(Cl)cc2)CSC1
active: locus YDL134C, strain PPH21, active compounds read low 0.773 | locus YEL061C, strain CIN8, active compounds read low 0.771 | [2] 0.203 | locus YJL187C, strain SWE1, active compounds read low 0.902 | locus YKL190W, strain CNB1, active compounds read low 0.834 | locus YLR039C, strain RIC1, active compounds read low 0.455 | locus YLR085C, strain ARP6, active compounds read low 0.368 | locus YLR262C, strain YPT6, active compounds read low 0.468 | locus YML094W, strain GIM5, active compounds read low 0.833 | locus YMR307W, strain GAS1, active compounds read low 0.417 | locus YNL298W, strain CLA4 (second series), active compounds read low 0.676 | locus YNR030W, strain Alg12, active compounds read low 0.759 | locus YOL006C, strain TOP1, active compounds read low 0.522 | locus YPL241C, strain CIN2, active compounds read low 0.742 | locus YPR135W, strain CTF4, active compounds read low 0.314
inactive: locus YAL013W, strain DEP1, active compounds read low 0.956 | locus YBR229C, strain ROT2, active compounds read low 0.967 | locus YCL061C, strain MRC1, active compounds read low 0.959 | [1] 0.941 | locus YDR150W, strain NUM1, active compounds read low 0.929 | locus YGR078C, strain PAC10, active compounds read low 0.949 | locus YHR087W, strain rtc3, active compounds read low 0.962 | locus YJR075W, strain HOC1, active compounds read low 0.911 | locus YLR058C, strain SHM2 (second series), active compounds read low 0.969 | locus YMR219W, strain ESC1, active compounds read low 0.972 | locus YMR263W, strain SAP30, active compounds read low 0.953 | locus YNL153C, strain GIM3, active compounds read low 0.965 | locus YNL322C, strain KRE1, active compounds read low 0.97 | locus YPL055C, strain LGE1, active compounds read low 0.811

Clc1ccccc1N/N=C\Cc1nnnn1-c1ccccc1
inactive: [3] 0.982 | [4] 0.966 | [5] 0.962 | [6] 0.966 | [7] 0.97 | [8] 0.98 | [9] 0.972 | [1] 0.976 | [10] 0.974 | [11] 0.953 | [12] 0.904 | [13] 0.974 | [14] 0.96 | [15] 0.972 | [16] 0.898 | [17] 0.729 | [18] 0.91 | [19] 0.965 | [20] 0.966 | [21] 0.97 | [22] 0.831 | [23] 0.957 | [24] 0.91 | [25] 0.827 | [2] 0.924 | [27] 0.85 | [28] 0.951 | [29] 0.863 | [30] 0.971 | [31] 0.716 | [32] 0.951 | [33] 0.893 | [34] 0.96 | [35] 0.774 | [36] 0.888 | [37] 0.92 | [38] 0.89 | [39] 0.889 | [40] 0.966 | [41] 0.929 | [42] 0.923 | [43] 0.888 | [44] 0.814 | [45] 0.787 | [46] 0.967 | [47] 0.92 | [48] 0.969 | [49] 0.98 | [50] 0.878 | [51] 0.974 | [52] 0.89 | [53] 0.958 | [54] 0.973 | [55] 0.669 | [56] 0.962 | [57] 0.795 | [59] 0.924 | [60] 0.845 | [61] 0.971 | [62] 0.853 | [63] 0.832 | [64] 0.818 | [65] 0.967 | [66] 0.99 | [67] 0.973 | [68] 0.98 | [69] 0.963 | [70] 0.992 | [71] 0.963
active: [26] 0.282 | [58] 0.567

Fc1ccc(N/N=C\Cc2nnnn2-c2ccccc2)c(F)c1
active: [12] 0.554 | [16] 0.332 | [17] 0.283 | [18] 0.592 | [22] 0.414 | [24] 0.478 | [25] 0.302 | [26] 0.122 | [2] 0.387 | [27] 0.366 | [28] 0.571 | [31] 0.16 | [33] 0.519 | [35] 0.246 | [36] 0.356 | [37] 0.55 | [38] 0.427 | [39] 0.341 | [41] 0.481 | [42] 0.426 | [43] 0.55 | [44] 0.429 | [45] 0.249 | [47] 0.646 | [50] 0.536 | [52] 0.358 | [55] 0.189 | [57] 0.385 | [58] 0.222 | [59] 0.408 | [60] 0.328 | [62] 0.315 | [63] 0.359 | [64] 0.406 | [66] 0.537
inactive: [3] 0.957 | [4] 0.951 | [5] 0.947 | [6] 0.952 | [7] 0.961 | [8] 0.956 | [9] 0.955 | [1] 0.967 | [10] 0.948 | [11] 0.952 | [13] 0.946 | [14] 0.904 | [15] 0.95 | [19] 0.954 | [20] 0.955 | [21] 0.955 | [23] 0.953 | [29] 0.622 | [30] 0.958 | [32] 0.963 | [34] 0.973 | [40] 0.954 | [46] 0.951 | [48] 0.952 | [49] 0.962 | [51] 0.954 | [53] 0.952 | [54] 0.954 | [56] 0.947 | [61] 0.964 | [65] 0.958 | [67] 0.956 | [68] 0.976 | [69] 0.97 | [70] 0.971 | [71] 0.945
